Here are results for 7 molecules from PubChem BioAssay.

The target in test [1] is 6-phosphogluconate dehydrogenase, decarboxylating (Homo sapiens) (UniProt P52209). Put plainly: inhibition of human phosphogluconate dehydrogenase – biochemical, recombinant enzyme, NADPH absorbance, primary screen (AID 1159550;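 active = at least 20% inhibition of 6-phosphogluconate dehydrogenase activity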). As to conditions: recombinant 6PGD, NADPH absorbance 341 nm; at 10 µM; stronger effect = higher value.
The subject of test [2] is Aerobactin synthetase IucA (Klebsiella pneumoniae hvKP1). Put plainly: IucA enzyme inhibition, primary screen, biochemical, Spectrum library (AID 1346200).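 Note: 100% = wells without compound and 0% = wells lacking enzyme.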 Particulars: malachite green pyrophosphate, A620, at 8 µM, stronger effect = lower value.
The nature of test [3]: blockers of polyQ-driven CASP3 activation – cell-based (AID 1583). Particulars: polyglutamine-induced caspase-3 activation, cell assay; stronger effect = higher value;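 tested at 10 µM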.
Test [4] deals with Huntingtin (Homo sapiens) (UniProt P42858). Put plainly: mutant huntingtin aggregation blockers – QA1, dose response (AID 1584). As to conditions: in vitro mutant huntingtin aggregation assay; confirmation test; at 10 µM; stronger effect = lower value.
Test [5] can be described thus: blockers of biotin-polyQ monomer incorporation into aggregates – biochemical, solid-phase synthetic aggregates, QA3 (AID 1585). As to conditions: polyQ aggregate elongation; EC50: measured here: elongation inhibition potency; inhibition: at 100 µM, stronger effect = higher value.
Test [6] is described as follows: yeast 75Q aggregation reduction – 75Q-TubU reporter (AID 1593). Particulars: Yeast 75Q polyglutamine aggregation reporter.
The nature of test [7]: restoration of touch response, mutant HTT neurons – whole organism, C. elegans mechanosensory neurons, N-terminal huntingtin (AID 1599). As to conditions: C. elegans polyQ-huntingtin mechanosensory neurons, stronger effect = higher value.
A short description of test [8]: blockers of cytochrome c efflux from mitochondria – biochemical, purified mitochondria (AID 1603).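 Note: mouse liver mitochondria challenged with calcium chloride; signal normalized to the plate average as 100%.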 As to conditions: stronger effect = lower value.
A short description of test [9]: polyglutamine aggregate formation blockers (AID 1604). As to conditions: polyglutamine-induced protein aggregation inhibition assay; stronger effect = higher value; tested at 2.5 µM.
A short description of test [10]: glutamate transport activators, MN-1 cells, MN-1 cell line (AID 1612).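 Note: tested at 1 µM final; 0% = mean of DMSO vehicle wells on each plate; positive means more glutamate uptake than control and negative means less.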 Particulars: MN-1 motor neuron cells, stronger effect = higher value.
A short description of test [11]: GFP-Q80 aggregate reduction, neuronal-like cells, cell-based, NGF-treated PC12, GFPQ80 (AID 1614).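 Note: lower means fewer inclusions and 0 means no inclusions at all.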 Particulars: PC12 NGF-treated GFP-polyQ80 inclusion reduction.
A short description of test [12]: 75Q-TubH aggregate inhibition, S. cerevisiae, yeast (AID 1616). As to conditions: S. cerevisiae 75Q-TubH polyglutamine aggregation suppression; stronger effect = higher value.
Test [13] can be described thus: MELAS cybrid and Rieske KO viability enhancers – cell-based, MELAS cybrids, Rieske KO mouse fibroblasts, CellTiter-Glo, primary screen (AID 1508586;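 active = mean z-score across replicates of 1.96 or higher in either the MELAS or the Rieske mutant cell line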;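 note: z relative to plate mean and SD of compound and empty wells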). Particulars: low glucose.
Test [14] deals with Mitogen-activated protein kinase 7 (Homo sapiens) (UniProt Q13164). Put plainly: Gal4-ERK5 driven luciferase induction – cell-based, HTS, primary screen (AID 1508626;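 active = luciferase signal above three times the same-plate solvent-only control wells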;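 note: luciferase driven by Gal4-ERK5 fusion binding five Gal4 sites before minimal TATA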). As to conditions: HeLa Gal4-ERK5 transactivation, 18 h, at 5 µM, stronger effect = higher value.
Test [15] addresses ATP-dependent translocase ABCB1 (Homo sapiens) (UniProt P08183). The test is described as follows: P-glycoprotein substrate transport blockade – cell-based (AID 377; in the data active = fluorescence slope change above about 50%). Particulars: MDR1-expressing cells, fluorescent substrate accumulation slope; stronger effect = higher value; concentration not given here.
Test [16] is described as follows: P. berghei load reduction in hepatocytes – cell-based, HepG2, luciferase luminescence, HepG2 viability, primary screen (AID 624349; in the data active = parasite load remaining mostly below about 12%, no sharp cut-off; inactive = mostly above about 10%;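 note: 100% = mean of DMSO negative control wells on the same plate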). Particulars: P. berghei liver stage in HepG2, luciferase luminescence, concentration not given here; parasite load remaining: stronger effect = lower value; viability: measured here: HepG2 viability without parasites.
The nature of test [17]: viability loss with induced miR-34 in A549 – imaging, A549 dox-inducible miR-34, nuclei and caspase counts, primary screen (AID 1347080;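 active = compounds whose cell count with miR-34 switched on is under 0.7 times the count with it off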). Particulars: A549 miR-34 inducible, Hoechst nuclei count, 48 h.
Test [18] has as its target NAD(+) hydrolase SARM1 (Homo sapiens) (UniProt Q6SZW1). Put plainly: blocking NAD cleavage by SARM1 SAM-TIR – cell lysate, NAD-Glo luminescence (AID 1508614;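 active = compound whose remaining NAD level is above about 45 nM, limit read from the data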;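 note: higher remaining NAD means stronger inhibition of SARM1 NADase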). As to conditions: SAM-TIR HEK293T lysate NADase, at 1 µM, stronger effect = higher value.
A short description of test [19]: blockers of MitoPT in mitochondria (AID 1580). As to conditions: isolated mitochondria, permeability transition inhibition.
Test [20] is described as follows: turbidity assay for polyglutamine aggregation inhibitors, qthio, 25 µM (AID 1588). As to conditions: at 25 µM, stronger effect = lower value.
Test [21] is described as follows: compounds altering viability of human ES cells (AID 493140).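 Note: cells exposed to compounds for four days before counting.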 As to conditions: human embryonic stem cell survival screen; stronger effect = higher value.
Setting [22] is: measured here: relative caspase fold change +Dox/-Dox.
The mark [23] stands for this setting: measured here: total cells with miR-34 induction, stronger effect = lower value.
Setting [24] is: measured here: total cells without miR-34 induction.

Each structure is given as a SMILES string. Values joined by “and” are separate entries in the source; they are usually repeats but may differ in a detail not shown here. Equal entries are not always repeated. Results filed as inconclusive are left out. For some assays here: Entries with a potency or affinity are not part of this list. Active and inactive are the calls of the source. Unless noted, the rule behind the calls is not given here.

Sequence of 6-phosphogluconate dehydrogenase, decarboxylating (Homo sapiens) (P52209 whole entry, looked up): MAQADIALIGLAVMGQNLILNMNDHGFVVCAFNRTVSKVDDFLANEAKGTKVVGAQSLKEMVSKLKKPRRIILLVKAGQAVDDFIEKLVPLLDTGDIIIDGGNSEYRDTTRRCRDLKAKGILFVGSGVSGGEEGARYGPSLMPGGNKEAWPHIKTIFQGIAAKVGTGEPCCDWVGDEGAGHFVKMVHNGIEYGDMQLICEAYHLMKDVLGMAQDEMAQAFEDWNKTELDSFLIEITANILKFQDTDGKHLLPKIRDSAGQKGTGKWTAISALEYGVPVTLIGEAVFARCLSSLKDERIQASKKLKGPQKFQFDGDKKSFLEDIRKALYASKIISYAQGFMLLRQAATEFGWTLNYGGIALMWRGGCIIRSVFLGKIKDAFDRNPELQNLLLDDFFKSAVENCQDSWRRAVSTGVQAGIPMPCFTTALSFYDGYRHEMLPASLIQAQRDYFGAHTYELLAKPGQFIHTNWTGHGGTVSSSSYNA
Sequence of Mitogen-activated protein kinase 7 (Homo sapiens) (Q13164 whole entry, looked up, the tested form may be a part): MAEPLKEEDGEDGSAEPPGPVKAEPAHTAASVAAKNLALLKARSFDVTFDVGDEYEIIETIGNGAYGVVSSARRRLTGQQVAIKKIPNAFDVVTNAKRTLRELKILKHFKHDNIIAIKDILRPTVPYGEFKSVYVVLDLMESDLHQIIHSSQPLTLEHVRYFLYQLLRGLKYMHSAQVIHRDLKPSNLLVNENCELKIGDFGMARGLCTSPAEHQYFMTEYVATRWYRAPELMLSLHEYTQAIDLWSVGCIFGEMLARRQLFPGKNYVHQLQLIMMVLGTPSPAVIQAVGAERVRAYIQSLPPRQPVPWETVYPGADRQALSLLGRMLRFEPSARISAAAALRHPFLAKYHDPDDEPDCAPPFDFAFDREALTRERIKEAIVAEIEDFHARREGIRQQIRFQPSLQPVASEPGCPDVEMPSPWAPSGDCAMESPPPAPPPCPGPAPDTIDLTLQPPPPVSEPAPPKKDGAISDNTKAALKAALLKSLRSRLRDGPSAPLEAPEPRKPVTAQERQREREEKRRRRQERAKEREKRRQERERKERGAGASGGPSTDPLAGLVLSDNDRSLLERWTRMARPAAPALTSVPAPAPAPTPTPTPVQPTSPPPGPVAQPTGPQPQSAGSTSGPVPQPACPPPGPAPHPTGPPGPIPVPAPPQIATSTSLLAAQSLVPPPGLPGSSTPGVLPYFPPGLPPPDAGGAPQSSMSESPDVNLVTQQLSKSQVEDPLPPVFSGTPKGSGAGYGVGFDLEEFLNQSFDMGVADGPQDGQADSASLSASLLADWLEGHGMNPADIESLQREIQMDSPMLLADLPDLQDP
Sequence of NAD(+) hydrolase SARM1 (Homo sapiens) (Q6SZW1 whole entry, looked up): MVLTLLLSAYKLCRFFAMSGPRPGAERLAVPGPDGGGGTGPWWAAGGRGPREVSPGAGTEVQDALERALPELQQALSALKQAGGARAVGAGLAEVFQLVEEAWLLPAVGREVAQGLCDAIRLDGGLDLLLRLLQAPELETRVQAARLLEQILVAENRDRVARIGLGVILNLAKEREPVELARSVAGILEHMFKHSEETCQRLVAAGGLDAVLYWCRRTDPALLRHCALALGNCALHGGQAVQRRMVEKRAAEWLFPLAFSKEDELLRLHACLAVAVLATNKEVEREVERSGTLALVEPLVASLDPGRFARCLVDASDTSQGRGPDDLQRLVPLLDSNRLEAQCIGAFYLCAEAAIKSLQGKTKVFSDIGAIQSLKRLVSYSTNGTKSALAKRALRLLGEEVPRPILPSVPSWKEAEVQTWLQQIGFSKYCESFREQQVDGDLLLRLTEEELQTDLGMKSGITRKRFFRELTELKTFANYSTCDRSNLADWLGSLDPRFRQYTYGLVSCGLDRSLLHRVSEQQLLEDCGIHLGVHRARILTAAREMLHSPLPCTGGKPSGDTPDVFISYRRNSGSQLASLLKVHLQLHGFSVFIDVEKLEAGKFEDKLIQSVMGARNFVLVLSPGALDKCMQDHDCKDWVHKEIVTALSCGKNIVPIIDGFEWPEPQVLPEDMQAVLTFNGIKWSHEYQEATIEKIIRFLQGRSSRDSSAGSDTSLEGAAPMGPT
Sequence of ATP-dependent translocase ABCB1 (Homo sapiens) (P08183 whole entry, looked up): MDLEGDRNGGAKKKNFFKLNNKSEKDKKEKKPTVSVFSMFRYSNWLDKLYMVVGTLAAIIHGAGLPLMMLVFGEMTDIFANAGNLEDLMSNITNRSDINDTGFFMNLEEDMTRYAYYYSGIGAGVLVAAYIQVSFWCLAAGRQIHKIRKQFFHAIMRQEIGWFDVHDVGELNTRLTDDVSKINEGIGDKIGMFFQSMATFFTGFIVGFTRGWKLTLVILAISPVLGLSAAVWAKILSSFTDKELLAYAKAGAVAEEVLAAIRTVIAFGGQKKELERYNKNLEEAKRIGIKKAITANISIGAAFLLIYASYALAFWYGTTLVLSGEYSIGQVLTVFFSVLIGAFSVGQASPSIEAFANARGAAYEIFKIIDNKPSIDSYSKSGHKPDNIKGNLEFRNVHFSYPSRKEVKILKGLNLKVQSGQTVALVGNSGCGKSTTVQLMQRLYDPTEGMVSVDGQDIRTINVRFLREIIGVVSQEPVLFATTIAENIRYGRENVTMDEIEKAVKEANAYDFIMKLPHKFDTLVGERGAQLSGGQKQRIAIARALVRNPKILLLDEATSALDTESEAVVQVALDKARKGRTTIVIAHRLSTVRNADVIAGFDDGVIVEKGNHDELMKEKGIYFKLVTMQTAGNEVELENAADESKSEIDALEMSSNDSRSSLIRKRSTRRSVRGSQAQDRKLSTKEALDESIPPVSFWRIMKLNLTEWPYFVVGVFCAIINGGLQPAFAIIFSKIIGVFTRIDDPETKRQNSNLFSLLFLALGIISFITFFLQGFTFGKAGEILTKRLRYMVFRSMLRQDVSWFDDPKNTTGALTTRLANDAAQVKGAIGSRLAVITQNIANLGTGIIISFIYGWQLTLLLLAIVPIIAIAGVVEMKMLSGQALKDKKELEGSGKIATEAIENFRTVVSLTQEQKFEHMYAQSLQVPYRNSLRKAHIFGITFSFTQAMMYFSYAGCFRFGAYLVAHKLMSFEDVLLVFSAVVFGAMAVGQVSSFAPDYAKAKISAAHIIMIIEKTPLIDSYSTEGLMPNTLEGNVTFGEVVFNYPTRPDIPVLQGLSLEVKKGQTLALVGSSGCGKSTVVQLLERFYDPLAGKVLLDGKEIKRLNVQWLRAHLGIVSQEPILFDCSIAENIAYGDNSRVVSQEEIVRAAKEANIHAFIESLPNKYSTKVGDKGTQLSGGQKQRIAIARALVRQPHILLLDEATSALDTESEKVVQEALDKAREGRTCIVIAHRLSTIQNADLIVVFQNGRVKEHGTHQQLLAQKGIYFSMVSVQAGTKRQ

As to `COC(=O)COc1ccc(Cl)cc1Cl`, in test [1], the inhibition was -25.1% (inactive). In addition, the activity remaining in test [2] is 109% (inactive).
The corresponding values for `CC1C[C@H]2CC(=O)[C@H]3CCCN4CCC[C@H]2[C@]34C1` (stereo not given in full) are -1.6% (inactive) and 91.3% (inactive).
Consider `Cc1cc2c(C(C)C)c(O)c(O)c(C=O)c2c(O)c1-c1c(C)cc2c(C(C)C)c(O)c(O)c(C=O)c2c1O`, for which the inhibition was 60.9% in test [3]; 68% (active) in [5]; 14.1% (inactive) and -10.8% (inactive) in test [1]. Also, in test [4], the aggregation ratio is 0.119. Moreover, in [5], the EC50 was 57 µM. The same molecule came in with a score in test [6] of 1.78. This molecule yielded a rescue above control in test [7] of 0. The cytochrome c release ratio in [8] was 0.19. In [9], the inhibition of aggregation was 19.1%. Also, the glutamate uptake change in test [10] was -53.4%. For the same molecule, in test [11], the inclusion score turned out to be 0. In test [12], the aggregation suppression score is 0.368. For the same molecule, the activity remaining in test [2] was 96.1% (inactive) and 125% (inactive). Besides, the z-score in test [13] (MELAS cybrid survival, CellTiter-Glo 48 h, stronger effect = higher value) is -0.449 (inactive) and -0.0386 (inactive); in test [13] (Rieske KO mouse fibroblast survival, CellTiter-Glo 72 h), -0.0272 and 0.0258.
On to `CC(C)(C)C(=O)C(Oc1ccc(Cl)cc1)n1cncn1` (stereo not given), for which the inhibition in test [1] was 12.8% (inactive). The activity remaining in [2] is 127% (inactive). Besides, the luciferase signal in test [14] is 44 AU (inactive).
With `C[CH2][Hg][S]c1ccccc1C(=O)O`, the fluorescence slope change in [15] was -19.9% (inactive). Moreover, the results for the inhibition in test [3] and in test [1] were 67.3% and 17.7% (inactive), respectively. The same molecule showed a score in test [6] of -0.03. The rescue above control in test [7] is 0. In addition, the cytochrome c release ratio in [8] stood at 0.71. This molecule also registered an inhibition of aggregation in test [9] of 18.2%. Further, the glutamate uptake change in test [10] was found to be 8.21%. In test [12], the aggregation suppression score was -0.00186. Besides, the parasite load remaining in test [16] was 82.3% (inactive) and 0.045% (inactive). Further, the viability in test [16] is 62% and 0.315%. In test [2], the activity remaining was -3.51% (active). For the same molecule, the fold change in test [17] (stronger effect = lower value) was 1.62 (inactive); in test [17] (setting [22]), 0.728. For the same molecule, the cell count in test [17] (setting [23]) was found to be 630; in test [17] (setting [24]), 389. For the same molecule, the remaining NAD in [18] is 10 nM (inactive). Also, in test [14], the luciferase signal was 44 AU (inactive).
Consider `CCC(C)C(=O)O[C@@H]1C[C@@]2(C)[C@H](c3ccoc3)OC(=O)CC23OC2(C)O[C@]14[C@]1(C)[C@@H](CC(=O)OC)C5(C)CC1(O)[C@](O)(C5OC(=O)C1(C)OC1C)[C@@H](OC(C)=O)[C@]34O2` (stereo not given in full), for which the inhibition in test [1] is -16.5% (inactive). Further, the activity remaining in test [2] was 103% (inactive). For the same molecule, the luciferase signal in test [14] was 12 AU (inactive).
In the case of `O=C(O)c1ccccc1-c1c2cc(Br)c(=O)cc-2oc2[c]([Hg])c(O)c(Br)cc12`, the 50% effective concentration (EC50) was 10 µM (active) in test [19] and 38 µM in test [5]. In addition, the inhibition in [3] is 39.1%; in test [5] it was 61.6% (active); in test [1] it was 2.12% (inactive). Moreover, the aggregation (% of control) in test [20] was 41.9% (active). This molecule also displayed a score in [6] of 0.07. Moreover, the rescue above control in test [7] was 0. Further, the cytochrome c release ratio in test [8] is 1.39. The inhibition of aggregation in [9] amounted to 57.7%. In test [10], the glutamate uptake change is -7.36%. Moreover, the aggregation suppression score in test [12] was determined as 0.0281. For the same molecule, the survival in test [21] was 18.6 (inactive). For the same molecule, the parasite load remaining in [16] is 62.4% (inactive) and 40.3% (inactive). The viability in test [16] is 57.8% and 97.8%. Further, the activity remaining in test [2] was -1.02% (active). Besides, the fold change was 0.908 (inactive) in test [17] (stronger effect = lower value) and 2.08 in test [17] (setting [22]). The cell count in test [17] (setting [23]) was found to be 11900; in test [17] (setting [24]), 13100. Also, the remaining NAD in [18] is 56 nM (active). For the same molecule, in [14], the luciferase signal was 52 AU (inactive).

The inhibition is the relative decrease from the control value, in per cent. The EC50 is the midpoint of the concentration-response curve. The viability is the share of living cells, or the viability signal relative to a control.
